The list is not random: actives were taken first. Their share in the collection is about 2.2%.
TDP43 rescue = inhibitors of TDP-43 toxicity in yeast; TDP-43 expressing yeast growth rescue, BacTiter-Glo, 24 h; Potency, µM (highest dose often 46.1 µM), for inactives: top-dose growth rescue (activation), usual class: activators; actives 1.8% (n = 410,000); AID 652104; also: % of control where 0% means no effect; nearly all actives have a fitted effect of over 50% in size
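Yeast expressing TDP-43 (pregrown in raffinose, seeded at OD600=0.02 in galactose medium) exposed to compounds 24 hr at 30 deg C. Growth read by BacTiter-Glo luminescence; rescue of toxicity appears as increased signal.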
FUS suppressor = rescues growth of FUS-expressing yeast; AID 1347120; Potency, µM (doses to about 76.6 µM), usual class: activators; S. cerevisiae FUS-expressing, growth rescue, OD600, 24 h; actives 0.24% (n = 390,000);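 also: plate controls were DMSO vehicle for no effect and reference control for full effect; nearly all actives have a fitted effect of over 55% in size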
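Absorbance at 600 nm, taken 24hr after compound addition, measured rescue of FUS-yeast growth at 30C. Induction used 2% galactose with seeding at OD 0.005. Controls: CP55940 from 92uM final, DMSO only.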
aSyn yeast inh = inhibitors of alpha-synuclein toxicity in yeast; actives 0.14% (n = 370,000); Potency, µM (titrated, usually from 46.1 µM), without a hit: top-dose growth rescue (activation), actives largely listed as activators; Yeast expressing alpha-synuclein, growth rescue, BacTiter-Glo, 24 h; also: % of control where 0% means no effect; nearly all actives have a fitted effect of over 65% in size
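Screening used galactose-induced yeast with toxic alpha-synuclein levels, exposed to compound for 24 hr at 30 deg C. Cell growth, read with BacTiter-Glo luminescence, gave the measured signal.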
Mito fusion yeast = inhibitors of mitochondrial division or activators of mitochondrial fusion; S. cerevisiae fusion-defective mutant growth rescue, CellTiterGlo 48 h; Potency, µM (series often up to 46.1 µM), for inactives: at the top dose growth rescue (activation), usual class: activators; actives 0.23% (n = 320,000); also: % of control where 0% means no effect; nearly all actives have a fitted effect of over 45% in size
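Read-out: ATP-based luminescence (CellTiterGlo, 10 min ambient) reporting growth of fusion-defective ts yeast after 48 hours at 37C on glycerol/ethanol YPEG medium in the presence of compound.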
Abeta yeast res = A-beta toxicity reversal in yeast. yeast expressing A-beta42, growth rescue, OD600, 48 h; response scale: 0% DMSO, 100% iron-clioquinol control. Potency, µM (highest dose often 46.1 µM), actives largely listed as activators. actives 0.063% (n = 410,000). AID 1347071; also: nearly all actives have a fitted effect of over 55% in size
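Growth rescue measured by 600 nm absorbance after 48 h yeast culture at 30 C with compound. Values normalized between DMSO and an equimolar ferric chloride plus clioquinol control.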
* marks the source's active call; other numbers are inactive results; i = inactive; ? = inconclusive; . = not tested or not shown; [ ] = remark or other dose. Calls follow the shape of the dose curve; as a rule, active = well fitted curve in the direction sought with a large enough effect; inconclusive = small, poorly fitted or top-dose-only effect, or another doubt; inactive = no such curve, though single readings can be large; an effect the other way counts as inactive or inconclusive. Potency is read from the fitted curve at half-maximal effect.

SMILES	TDP43 rescue	FUS suppressor	aSyn yeast inh	Mito fusion yeast	Abeta yeast res
CCOc1ccc(CC(=O)NCc2ccc3c(c2)CCN3C(C)=O)cc1OCC	1%	i	.	.	i
CC(=O)OC1CCC2(C)C(CCC3C4CC=C(C(C)=O)C4(C)OC(=O)CC32)C1 (stereo not drawn)	-85%	i	-19%	.	i
CC1CCc2nc3ncn(Cc4ccccc4C#N)c(=O)c3cc2C1 (stereo not drawn)	19%	i	.	.	i
Cc1ccc(-c2cc(N)n(-c3ccccc3)n2)cc1	20µM*	i	-19%	13%	i
O=C1CC(=Nc2ccccc2)NN1c1ccccc1	16µM*	13µM*	12%	-6%	?
CN(C)c1ccc(-c2nnc(SCC(=O)NCc3ccco3)n2C)cc1	.	.	-2%	.	.
Brc1ccc(C=C2C=c3ccccc3=C2)cc1	.	.	19%	.	.
N#CCSc1nc2c(cc1C#N)CCCCCC2	16µM*	i	14%	12%	i
COc1ccccc1CNc1ccc(-c2nc(-c3cccc(C)c3)no2)cc1[N+](=O)[O-]	-12%	i	.	.	i
COC(=O)[C@]12CCCCC=C1N(Cc1ccc(OC)cc1)C(=O)[C@@H]2CC(=O)N1CCN(C(=O)C2CC2)CC1	.	i	.	.	.
CN(C)CCSc1nnc2sc3ccccc3n12	9%	i	1%	1%	i
CC(C)Oc1ccc(Oc2ccc(C#C[C@H](C)N3C(=O)c4ccccc4C3=O)cc2)cn1	.	i	.	.	.
COc1ccc(C2c3[nH]c4ccccc4c3C[C@H]3C(=O)N(c4ccccc4C(=O)N4CCC(C(=O)O)CC4)C(=O)N23)cc1 (stereo partly drawn)	7%	22µM*	0%	1%	i
COc1ccc(C(=O)/C=C/c2ccc(OC)c(O)c2)c(F)c1	22µM*	.	-4%	5%	i
CC(C)NC(=O)NC1CCN(CC(=O)Nc2ccc3c(c2)OCCO3)CC1	.	i	.	.	.
O=[N+]([O-])c1ccc(N2CCN(Cc3ccccc3)CC2)c2c1no[n+]2[O-]	35µM*	i	14%	.	i
Cc1nn(-c2ccccn2)c2c1-c1nc(N)ncc1CC2	17%	i	-2%	-2%	i
COc1cc2nc(N3CCCN(C)CC3)nc(OC3CCN(C)CC3)c2cc1OC	.	.	-1%	.	.
CC(C)Cc1ccc(CN2C(C(C)C)C(=O)N(Cc3cn(CCC4OCCO4)nn3)CCS2(=O)=O)cc1 (stereo not drawn)	11µM*	?	8%	.	i
Cc1ccc(NC(=O)N2CC3CCCN3c3ccccc32)c(C)c1 (stereo not drawn)	22%	i	.	.	i
CCOC(=O)c1noc2ncn(CC(=O)O)c(=O)c12	0%	i	.	.	i
C=CCOc1ccc(/C=C/C(=O)OCC(=O)N2CCN(C(C)=O)CC2)cc1	-13%	i	0%	.	i
O=C(NC1=NCCS1)c1cc(-c2cccc(Br)c2)nc2ccccc12	22µM*	.	-24%	23%	i
COc1cccc(NC(=O)N2CCc3nc(Nc4cc(Cl)cc(Cl)c4)ncc3C2)c1	16µM*	28µM*	?	.	?
CC1=C(C(=O)N(C(C)C)C(C)C)CC(CC(=O)NCc2cccc3ccccc23)C(=O)N1Cc1ccc(C(C)(C)C)cc1 (stereo not drawn)	5%	6.3µM*	?	.	i
SMILES	TDP43 rescue	FUS suppressor	aSyn yeast inh	Mito fusion yeast	Abeta yeast res
O=C(CCc1ccccc1)N(Cc1cccnc1)c1nc2c(F)cccc2s1	16µM*	i	.	.	i
CCCCCCCCN1C(=O)[C@@H](CC(=O)NCCCN2CCCC2=O)C[C@@]2(C(=O)OC)C1=C[C@H](C(C)C)O[C@@H]2C1CC1	.	18µM*	.	.	.
Cc1oc(-c2ccccc2Cl)nc1CSCC(=O)NC1CCCC1	?	i	3%	7%	i
CC(C)Cc1ccc(-c2cc(=O)[nH][nH]2)cc1	20µM*	i	6%	-7%	i
Oc1c(Br)cc(Br)cc1CNc1ccc(F)cc1	-93%	i	-26%	0%	i
COc1ccc(-c2ccc(C(=O)Nc3ccccc3)c3occc23)c(C)c1	0%	i	-12%	.	i
COc1ccc(F)cc1S(=O)(=O)NCCc1csc(-c2ccc(Cl)cc2)n1	?	?	.	.	i
COc1ccc(CCn2c3c(c(=O)[nH]c2=S)CN(Cc2ccccc2)CN3)cc1OC	.	.	0%	.	.
COc1ccc(-c2c(C(=O)c3ccccc3)[nH]c(N)c2C(=O)c2c[nH]c3ccccc23)cc1OC	.	i	.	.	.
CC(=O)Nc1cc(-c2ccccc2F)cn2c(-c3ccccc3)cnc12	20µM*	i	5%	.	i
O=C(Nc1ccccc1)N1CCN(c2nc(-c3ccccc3)ns2)CC1	11µM*	i	-3%	8%	i
Cc1cccc2c1nc(-c1ccccc1)n1nnnc21	-11%	i	-4%	-2%	i
CCOc1cc(C(=O)O/N=C(\N)c2ccccn2)cc(OCC)c1OCC	13%	i	-24%	-1%	i
O=C(c1ccc2c(c1)N(Cc1cccc(Cl)c1)C(=O)c1ccccc1S2(=O)=O)N1CCCCCC1	12%	?	.	.	i
CCc1ccc2c(-c3cccc(Cl)c3)nc(=O)n(CC)c2n1	.	.	-1%	12µM*	.
CCOCCCn1c(SCC(=O)Nc2ccccc2OC)nc2c(oc3ccccc32)c1=O	22µM*	?	.	.	i
Cc1ccccc1NCc1ccc(O)c2ncccc12	-14%	i	-7%	-1%	i
CN1C[C@@H]2[C@@H]3C(=O)N(Cc4ccccc4)C(=O)[C@@H]3[C@](Cc3ccccc3)(C1=O)N2C(=O)c1ccc(Cl)c(Cl)c1	-3%	14µM*	2%	.	i
Cc1ccc(NS(=O)(=O)c2ccc3[nH]c4c(c3c2)CCCCCC4)cc1	14µM*	i	.	.	i
CC(C)COc1ccc(-c2nn(-c3ccccc3)cc2CO)cc1	28µM*	i	4%	-41%	i
CCOC(=O)Cn1nc(/C=C/c2ccc(C)cc2)ccc1=O	?	i	-11%	-1%	i[9.22 µM]
CCCNC(=O)NC(=O)CSc1cccc(C(F)(F)F)c1	18µM*	i	4%	-23%	i
COc1cc2c(C(=O)N3CCN(c4cccc(C(F)(F)F)c4)CC3)cn(CC(C)C)c(=O)c2cc1OC	?	22µM*	.	.	i
Cc1cccc(-c2cc(NC=O)c3ncc(-c4cccc(C(=O)N(C)C)c4)n3c2)c1	15%	i	2%	.	i
O=C1CSC(c2ccccc2F)N1c1cc(Cl)ccc1O (stereo not drawn)	20%	i	15%	2%	i
CCOC(=O)c1cc(-c2ccccc2)n(CCCC(=O)Nc2cccc(Cl)c2C)c1C	-7%	i	.	.	i
CC(NC(=O)c1ccc([N+](=O)[O-])o1)C12CC3CC(CC(C3)C1)C2 (stereo not drawn)	?	i	-4%	14µM*	i

From PubChem
